Laboratory results taken from PubChem BioAssay (NCI).
The panel holds about 83,000 compounds, 20% with a hit somewhere; the sample as a whole holds those more often.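 Activity criterion: percent growth below 10, measured after cells in 96-well plates were exposed to a single compound concentration for 48 hours.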 Calls of active or inactive are those of the source.

test system: HT29 colon; assay: NCI-60 one-dose screen, 48 h (100 = growth as untreated, 0 = no growth, -100 = all killed); details: 10 µM

| Structure (SMILES) | growth |
| --- | --- |
| O=C(CCn1cnc2c(cc(-c3ccccc3)n2-c2ccccc2)c1=O)Nc1ccc(F)cc1 | 89.9% (inactive) |
| Cc1c(Cl)cccc1NC(=O)CN1CCOCC1 | 84.2% (inactive) |
| CC(C)(C)OC(=O)CN1CCc2c(sc3ncnc(N/N=C/c4cccc5ccccc45)c23)C1 | 45% (inactive) |
| CCn1c(SCc2ccc(C)cc2)nnc1-c1nn(-c2ccc(Cl)cc2Cl)c(-c2ccc(Cl)cc2)c1C | 2.65% (active) |
| O=C(Nc1nc(-c2ccccc2)nc2c1sc(=S)n2-c1ccccc1)C(F)(F)F | 94.8% (inactive) |
| Cc1c[nH]c(=O)n(Cc2nnc(CCC(=O)c3nc4ccccc4[nH]3)o2)c1=O | 8.43% (active) |
| CCCCN(CCCC)C(=O)[C@H](CC)[C@@H]1CC[C@@H](C)[C@@H]([C@H](C)[C@@H](O)[C@@H](C)C(=O)[C@H](CC)C2O[C@]3(C=CC(=O)[C@]4(CC[C@@](C)([C@H]5CC[C@](O)(CC)[C@H](C)O5)O4)O3)[C@H](C)C[C@@H]2C)O1 (stereo partly specified) | 20.9% (inactive) |
| CCN(CC)CCOc1cccc2c1C(=O)c1ccccc1C2=O | 80.6% (inactive) |
| COc1cc(OC)c2c(=O)c(O)c(-c3ccccc3)oc2c1 | 99.6% (inactive) |
| COc1ccc(-c2cc(-c3ccccc3)nc(SCCCC(=O)NO)n2)cc1 | 5.87% (active) |
| COc1cc(-c2nn(-c3ccc(NC(=O)NCCNS(=O)(=O)c4ccc(F)cc4)cc3)cc2-c2ccncc2)ccc1Cl | -24.9% (active) |
| Cc1[nH]c2ccccc2c1/C=N/Nc1ncnc2sc3c(c12)CCN(CC(=O)OC(C)(C)C)C3 | 41.8% (inactive) |
| O=C1CSC(=S)N1/N=C/c1ccc(Cl)s1 | 110% (inactive) |
| O=C(CC(CC(=O)c1ccccc1)c1ccccc1O)c1ccccc1 | 90.3% (inactive) |
| CCOC(=O)c1cc(C(=O)c2cc(OC)cc(OC)c2)n2nc(C)ccc12 | 3.72% (active) |
| CCCc1cn(CC(=O)Nc2nc3ccccc3s2)nn1 | 104% (inactive) |

| Structure (SMILES) | growth |
| --- | --- |
| CC(CN(C)C)Oc1ccc(OC(C)CN(C)C)c2c1C(=O)c1ccccc1C2=O (stereo unspecified) | 20.8% (inactive) |
| COc1cc(-c2nn(-c3cccc(NC(=O)NCCNC(=O)c4cccc(C(F)(F)F)c4)c3)cc2-c2ccncc2)ccc1Cl | 21.1% (inactive) |
| Cc1ccc(NCCNCC(C)(C)O)c2c(=O)c3ccc(Cl)cc3sc12 | -73.1% (active) |
| CNS(=O)(=O)Oc1ccc(-c2sc3cc(OS(=O)(=O)NC)ccc3c2C(=O)c2ccc(OCCN3CCCCC3)cc2)cc1 | 31.1% (inactive) |
| CN(C)CCOc1ccccc1NC1=C(Cl)C(=O)C(Nc2ccccc2OCCN(C)C)=C(Cl)C1=O | 15% (inactive) |
| COc1cc(-c2nn(-c3cccc(NC(=O)CCNc4ccc(N5CCOCC5)cc4)c3)cc2-c2ccncc2)ccc1Cl | 11.8% (inactive) |
| C=CCSC(CC)(CC)C(=O)NC | 87% (inactive) |
| Cc1c(Cl)cccc1NC(=O)CCCl | 95.4% (inactive) |
| CC(=O)C1N=NCC1c1ccccc1 (stereo unspecified) | 105% (inactive) |
| CCN(CC)CCOc1cccc2c1C(=O)c1cccc(OCCN(CC)CC)c1C2=O | 13.8% (inactive) |
| CC(C)(C)OC(=O)CN1CCc2c(sc3ncnc(N/N=C/c4ccccc4Br)c23)C1 | 81.6% (inactive) |
| N#CCc1csc(Cc2ccccc2)n1 | 98% (inactive) |
| Clc1ccc(C2=NN=C3C(Cc4ccccc4)=Nc4ccccc4N3C2)cc1 | 84.6% (inactive) |
| CCN(CC)CC(=O)N(CC)c1ccc(C)c(Cl)c1 | 90.1% (inactive) |
| COc1cc(-c2csc(NC(=O)Nc3ccc(Cl)c(C(F)(F)F)c3)n2)cc(OC)c1OC | 4.27% (active) |

test system: SNB-75 CNS; assay: as above; details: 10 µM

| Structure (SMILES) | growth |
| --- | --- |
| CCOS(=O)(=O)c1c(C(C)C)cc(C(C)C)cc1C(C)C | 96.8% (inactive) |
| CC(C)CCN(CCC(C)C)CC(=O)Nc1ccc(S(=O)(=O)c2ccc(NC(=O)CN(CCC(C)C)CCC(C)C)cc2)cc1 | 79.3% (inactive) |
| O=C(N/N=C/c1cc([N+](=O)[O-])ccc1O)c1cccc2ccccc12 | 55% (inactive) |
| COc1cc(Cc2cc(-c3ccccc3)n[nH]c2=O)cc(OC)c1OC | 55.5% (inactive) |
| C1CN(CC2CCC(CN3CCOCC3)O2)CCO1 (stereo unspecified) | 96.5% (inactive) |
| Cc1cc(=O)n2nnc3cc(Cl)c(Cl)cc3n12 | 95.6% (inactive) |
| CC(=O)N[C@H](C(=O)N[C@@H](CCCNC(=N)N)C(=O)N[C@@H](CCCCN)C(=O)N[C@@H](CCCNC(=N)N)C(=O)N[C@]1(C)CCCCCC/C=C\CCC[C@@](C)(C(=O)N[C@@H](CCCNC(=N)N)C(=O)N[C@@H](CCC(=O)O)C(=O)N[C@@H](CC(C)C)C(=O)N[C@H](C(=O)N[C@@H](CCC(=O)O)C(N)=O)C(C)C)NC(=O)[C@H](CCC(N)=O)NC(=O)[C@H](CC(C)C)NC(=O)[C@H](CC(C)C)NC(=O)[C@H](CCCNC(=N)N)NC(=O)[C@H](CCCNC(=N)N)NC(=O)[C@H](CC(C)C)NC1=O)C(C)C | 2.79% (active) |
| Cc1ccc(/C=C2/C(=O)N(C)c3ccc(S(=O)(=O)Nc4ccc(C(C)(C)C)cc4)cc32)s1 | -9.41% (active) |
| CC(=O)[C@H]1CC[C@]2(C)[C@@H]1CC[C@@H]1[C@@]3(C)CC(CCC#N)(CCC#N)C(=O)C(C)(C)[C@@H]3CC[C@]12C | 84.5% (inactive) |
| O=C(CCn1cnc2c(cc(-c3ccccc3)n2-c2ccccc2)c1=O)Nc1ccc(F)cc1 | 4.9% (active) |
| Cc1c(Cl)cccc1NC(=O)CN1CCOCC1 | 88.9% (inactive) |
| CC(C)(C)OC(=O)CN1CCc2c(sc3ncnc(N/N=C/c4cccc5ccccc45)c23)C1 | 46% (inactive) |
| CCn1c(SCc2ccc(C)cc2)nnc1-c1nn(-c2ccc(Cl)cc2Cl)c(-c2ccc(Cl)cc2)c1C | 23.3% (inactive) |
| O=C(Nc1nc(-c2ccccc2)nc2c1sc(=S)n2-c1ccccc1)C(F)(F)F | 96.5% (inactive) |
| Cc1c[nH]c(=O)n(Cc2nnc(CCC(=O)c3nc4ccccc4[nH]3)o2)c1=O | -33% (active) |
| CCCCN(CCCC)C(=O)[C@H](CC)[C@@H]1CC[C@@H](C)[C@@H]([C@H](C)[C@@H](O)[C@@H](C)C(=O)[C@H](CC)C2O[C@]3(C=CC(=O)[C@]4(CC[C@@](C)([C@H]5CC[C@](O)(CC)[C@H](C)O5)O4)O3)[C@H](C)C[C@@H]2C)O1 (stereo partly specified) | 33.3% (inactive) |
| CCN(CC)CCOc1cccc2c1C(=O)c1ccccc1C2=O | 86.4% (inactive) |
| COc1cc(OC)c2c(=O)c(O)c(-c3ccccc3)oc2c1 | 76% (inactive) |
| COc1ccc(-c2cc(-c3ccccc3)nc(SCCCC(=O)NO)n2)cc1 | -20.1% (active) |
| COc1cc(-c2nn(-c3ccc(NC(=O)NCCNS(=O)(=O)c4ccc(F)cc4)cc3)cc2-c2ccncc2)ccc1Cl | 13.8% (inactive) |

| Structure (SMILES) | growth |
| --- | --- |
| Cc1[nH]c2ccccc2c1/C=N/Nc1ncnc2sc3c(c12)CCN(CC(=O)OC(C)(C)C)C3 | 63.4% (inactive) |
| O=C1CSC(=S)N1/N=C/c1ccc(Cl)s1 | 111% (inactive) |
| O=C(CC(CC(=O)c1ccccc1)c1ccccc1O)c1ccccc1 | 89.1% (inactive) |
| CCOC(=O)c1cc(C(=O)c2cc(OC)cc(OC)c2)n2nc(C)ccc12 | 18% (inactive) |
| CCCc1cn(CC(=O)Nc2nc3ccccc3s2)nn1 | 101% (inactive) |
| CC(CN(C)C)Oc1ccc(OC(C)CN(C)C)c2c1C(=O)c1ccccc1C2=O (stereo unspecified) | 54.9% (inactive) |
| COc1cc(-c2nn(-c3cccc(NC(=O)NCCNC(=O)c4cccc(C(F)(F)F)c4)c3)cc2-c2ccncc2)ccc1Cl | 16.5% (inactive) |
| Cc1ccc(NCCNCC(C)(C)O)c2c(=O)c3ccc(Cl)cc3sc12 | 76.1% (inactive) |
| CNS(=O)(=O)Oc1ccc(-c2sc3cc(OS(=O)(=O)NC)ccc3c2C(=O)c2ccc(OCCN3CCCCC3)cc2)cc1 | 69.3% (inactive) |
| CN(C)CCOc1ccccc1NC1=C(Cl)C(=O)C(Nc2ccccc2OCCN(C)C)=C(Cl)C1=O | 107% (inactive) |
| COc1cc(-c2nn(-c3cccc(NC(=O)CCNc4ccc(N5CCOCC5)cc4)c3)cc2-c2ccncc2)ccc1Cl | 40.1% (inactive) |
| C=CCSC(CC)(CC)C(=O)NC | 89.5% (inactive) |
| Cc1c(Cl)cccc1NC(=O)CCCl | 98.1% (inactive) |
| CC(=O)C1N=NCC1c1ccccc1 (stereo unspecified) | 92.1% (inactive) |
| CCN(CC)CCOc1cccc2c1C(=O)c1cccc(OCCN(CC)CC)c1C2=O | 53.3% (inactive) |
| CC(C)(C)OC(=O)CN1CCc2c(sc3ncnc(N/N=C/c4ccccc4Br)c23)C1 | 52.6% (inactive) |
| N#CCc1csc(Cc2ccccc2)n1 | 101% (inactive) |
| Clc1ccc(C2=NN=C3C(Cc4ccccc4)=Nc4ccccc4N3C2)cc1 | 98.5% (inactive) |
| CCN(CC)CC(=O)N(CC)c1ccc(C)c(Cl)c1 | 96.9% (inactive) |
| COc1cc(-c2csc(NC(=O)Nc3ccc(Cl)c(C(F)(F)F)c3)n2)cc(OC)c1OC | -7.01% (active) |
